{"source": "PubChem BioAssay (NCATS)", "note": "Records with an inconclusive call do not appear. Where a call stands in place of a potency, no number is given. The source made the active and inactive calls. Calls follow the shape of the dose curve; as a rule, active = well fitted inhibition curve with a large enough effect; inconclusive = small, poorly fitted or top-dose-only effect; inactive = flat fitted curve, though single readings scatter. Potency is read from the fitted curve at half-maximal effect."}
{"system": "DFO2036", "experiment": "qHTS profiling for inhibitors of Plasmodium falciparum proliferation (AID 504749); also: nearly all actives have a fitted effect of over 60% in size", "conditions": "P. falciparum in erythrocytes, SYBR Green DNA, 72 h; series mostly up to 28.7 µM", "outline": "(§1)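 Readout was DNA-dye fluorescence from lysed cultures, ex 485/em 535 nm. Parasitized red cells had grown 72 h with compound; data scaled between 0.29 uM artemisinin and DMSO wells and corrected using vehicle-only plates.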"}
{"smiles": "C[C@@H](O)[C@H]1C(=O)N2C(C(=O)O)=C(S[C@@H]3CN[C@H](C(=O)N(C)C)C3)[C@H](C)[C@H]12", "outcome": "inactive"}
{"smiles": "CC(=O)CCCCn1c(=O)c2c(ncn2C)n(C)c1=O", "outcome": "inactive"}
{"smiles": "O=C(O)c1cc(-c2ccccc2)nc2ccccc12", "outcome": "inactive"}
{"smiles": "O=C(O)Cc1cccc2ccccc12", "outcome": "inactive"}
{"smiles": "CCN(CC)C(=O)c1ccc(O)c(OC)c1", "outcome": "inactive"}
{"smiles": "O=C1Nc2ccc(Cl)cc2C(C#CC2CC2)(C(F)(F)F)O1", "note": "(stereo not drawn)", "outcome": "inactive"}
{"smiles": "CCCNC(=O)NS(=O)(=O)c1ccc(Cl)cc1", "outcome": "inactive"}
{"smiles": "CCN1CCC[C@H]1CNC(=O)c1cc(S(N)(=O)=O)ccc1OC", "outcome": "inactive"}
{"smiles": "C[N+](C)(C)CCCCCC[N+](C)(C)C", "outcome": "inactive"}
{"smiles": "O=c1[nH]cnc2c1ncn2[C@H]1CC[C@@H](CO)O1", "outcome": "inactive"}
{"smiles": "CCN(CC)CCNC(=O)c1ccc(N)cc1", "outcome": "inactive"}
{"smiles": "O=C(O)c1c(Cl)c(Cl)c(Cl)c(Cl)c1-c1c2cc(I)c(=O)c(I)c-2oc2c(I)c(O)c(I)cc12", "outcome": "inactive"}
{"smiles": "CCOC(=O)O[C@]1(C(=O)OCCl)CC[C@@H]2[C@H]3CCC4=CC(=O)C=C[C@]4(C)[C@@H]3[C@@H](O)C[C@@]21C", "outcome": "inactive"}
{"smiles": "Clc1ccc(Cn2c(CN3CCCC3)nc3ccccc32)cc1", "outcome": "inactive"}
{"smiles": "CCN(CC)CCOC(=O)c1ccc(N)cc1", "outcome": "inactive"}
{"system": "DIV14", "experiment": "qHTS profiling for inhibitors of Plasmodium falciparum proliferation (AID 504749); also: nearly all actives have a fitted effect of over 60% in size", "conditions": "P. falciparum in erythrocytes, SYBR Green DNA, 72 h; series mostly up to 28.7 µM", "outline": "as §1"}
{"smiles": "COc1ccc(Cc2nccc3cc(OC)c(OC)cc23)cc1OC", "Potency": "inactive"}
{"smiles": "CC(=O)c1ccc(S(=O)(=O)NC(=O)NC2CCCCC2)cc1", "Potency": "inactive"}
{"smiles": "CC1=C(/C=C/C(C)=C/C=C/C(C)=C/C(=O)Nc2ccc(O)cc2)C(C)(C)CCC1", "Potency": "16.9 µM (active)"}
{"smiles": "CC(=O)N[C@@H](CS)C(=O)O", "Potency": "inactive"}
{"smiles": "Cc1cnc(C(=O)O)c[n+]1[O-]", "Potency": "inactive"}
{"smiles": "O=C1NC(=O)C(c2ccccc2)(c2ccccc2)N1", "Potency": "inactive"}
{"smiles": "CN(C)CCC(c1ccccc1)c1ccccn1", "note": "(stereo not drawn)", "Potency": "6.75 µM (active)"}
{"smiles": "CC/C(=C(\\c1ccccc1)c1ccc(OCCN(C)C)cc1)c1ccccc1", "Potency": "13.5 µM (active)"}
{"smiles": "O=C1NCC2(CCN(CCc3ccccc3)CC2)O1", "Potency": "inactive"}
{"smiles": "NC(N)=Nc1nc(CSCC/C(N)=N/S(N)(=O)=O)cs1", "Potency": "inactive"}
{"smiles": "CCCCCN(C)CCC(O)(P(=O)(O)O)P(=O)(O)O", "Potency": "inactive"}
{"smiles": "NCCS", "Potency": "inactive"}
{"smiles": "COc1ccccc1N1CCN(CCCNc2cc(=O)n(C)c(=O)n2C)CC1", "Potency": "inactive"}
{"smiles": "O=C(NCCN1CCOCC1)c1ccc(Cl)cc1", "Potency": "inactive"}
{"smiles": "C[C@@H](O)[C@H]1C(=O)N2C(C(=O)O)=C(S[C@@H]3CN[C@H](C(=O)N(C)C)C3)[C@H](C)[C@H]12", "Potency": "inactive"}
{"smiles": "CC(=O)CCCCn1c(=O)c2c(ncn2C)n(C)c1=O", "Potency": "inactive"}
{"smiles": "O=C(O)c1cc(-c2ccccc2)nc2ccccc12", "Potency": "inactive"}
{"smiles": "O=C(O)Cc1cccc2ccccc12", "Potency": "inactive"}
{"smiles": "CCN(CC)C(=O)c1ccc(O)c(OC)c1", "Potency": "inactive"}
{"smiles": "CCCNC(=O)NS(=O)(=O)c1ccc(Cl)cc1", "Potency": "inactive"}
{"smiles": "CCN1CCC[C@H]1CNC(=O)c1cc(S(N)(=O)=O)ccc1OC", "Potency": "inactive"}
{"smiles": "C[N+](C)(C)CCCCCC[N+](C)(C)C", "Potency": "inactive"}
{"smiles": "O=c1[nH]cnc2c1ncn2[C@H]1CC[C@@H](CO)O1", "Potency": "inactive"}
{"smiles": "CCN(CC)CCNC(=O)c1ccc(N)cc1", "Potency": "inactive"}
{"smiles": "O=C(O)c1c(Cl)c(Cl)c(Cl)c(Cl)c1-c1c2cc(I)c(=O)c(I)c-2oc2c(I)c(O)c(I)cc12", "Potency": "inactive"}
{"smiles": "COCCCCC(=NOCCN)c1ccc(C(F)(F)F)cc1", "Potency": "6.75 µM (active)"}
{"smiles": "CCOC(=O)O[C@]1(C(=O)OCCl)CC[C@@H]2[C@H]3CCC4=CC(=O)C=C[C@]4(C)[C@@H]3[C@@H](O)C[C@@]21C", "Potency": "inactive"}
{"smiles": "CCN(CC)CCOC(=O)c1ccc(N)cc1", "Potency": "inactive"}
